Data published in PubChem BioAssay AID652217 (Sanford-Burnham Center for Chemical Genomics, 2013).
The campaign covered roughly 1,800 compounds. About 240 (13%) were called active. This is one part of a sample in which actives are shown more often than they occur. Values without a mark were called inactive. Cut-off read from the data, not from the text of the source: active = inhibition above about 40%; inactive = the rest.

Biological target: NEDD8-conjugating enzyme Ubc12 (Homo sapiens) + NEDD8-activating enzyme E1 regulatory subunit (Homo sapiens) (UniProt P61081+Q13564)
Experiment: blockade of NEDD8 conjugation to cullin – biochemical, TR-FRET, single concentration, confirmation (AID 652217);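 note: neddylation substrate is the cullin 1 ring ligase complex with SKP2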
Conditions: TR-FRET cullin neddylation biochemical assay; at 25 µM; active compounds read high

Sequence of NEDD8-conjugating enzyme Ubc12 (Homo sapiens) + NEDD8-activating enzyme E1 regulatory subunit (Homo sapiens) (P61081 whole entry, looked up): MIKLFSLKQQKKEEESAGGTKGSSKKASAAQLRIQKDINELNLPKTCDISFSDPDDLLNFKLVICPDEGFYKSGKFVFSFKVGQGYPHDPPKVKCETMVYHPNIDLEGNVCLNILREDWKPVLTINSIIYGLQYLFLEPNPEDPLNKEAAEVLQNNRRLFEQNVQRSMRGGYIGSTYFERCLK
Sequence of NEDD8-conjugating enzyme Ubc12 (Homo sapiens) + NEDD8-activating enzyme E1 regulatory subunit (Homo sapiens) (Q13564 whole entry, looked up): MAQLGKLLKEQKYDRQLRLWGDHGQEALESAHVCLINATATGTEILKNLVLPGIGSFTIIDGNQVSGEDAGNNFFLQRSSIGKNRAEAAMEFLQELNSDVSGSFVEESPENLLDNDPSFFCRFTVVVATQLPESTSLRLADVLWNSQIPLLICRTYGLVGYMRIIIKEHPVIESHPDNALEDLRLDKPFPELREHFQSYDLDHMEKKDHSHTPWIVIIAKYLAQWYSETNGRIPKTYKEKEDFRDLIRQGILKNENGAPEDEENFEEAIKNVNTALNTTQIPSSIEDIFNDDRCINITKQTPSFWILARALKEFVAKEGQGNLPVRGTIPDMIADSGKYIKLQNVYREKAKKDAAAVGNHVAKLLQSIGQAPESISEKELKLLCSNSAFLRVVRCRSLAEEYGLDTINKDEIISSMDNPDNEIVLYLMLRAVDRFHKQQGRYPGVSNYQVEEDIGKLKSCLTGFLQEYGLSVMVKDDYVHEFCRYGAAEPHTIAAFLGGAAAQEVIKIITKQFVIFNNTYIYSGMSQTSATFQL

In the case of `CC(=CCOc1ccc2ccc(=O)oc2c1)C1=CC(=O)C(C)(C)O1`, the inhibition is reported as 44.2% (active).

First: CCN1c2nc3c(C)cccn3c(=O)c2CC2(C(=O)N(C)C(=O)N(C)C2=O)C1C (centres undefined)
Second: CCC(C)n1c(O)c(/C=N/Nc2nc3c(c(=O)n(C)c(=O)n3C)n2C)c(=O)[nH]c1=S (centres undefined)
The inhibition of the first is higher: 9.81% for the first, -31.5% for the second.

Compound `CCCCC(=O)N/N=C/c1c(O)n(CCC2=CCCCC2)c(=O)[nH]c1=O` has an inhibition of 2.57%.
